Compound activity from PubChem BioAssay.
TDP1 cell noCPT – qHTS for Inhibitors of human tyrosyl-DNA phosphodiesterase 1 (TDP1): qHTS in cells in absence of CPT; DT40 Tdp1-/- hTDP1 cells, no CPT, ATP luminescence, 48 h; Potency, µM (top dose mostly 46.2 µM), inactives show at the top dose activity change, negative = growth inhibition, actives largely listed as inhibitors; hit rate 15% among 420,000; AID 686978, 2013; further: potency means the concentration at half of the fitted maximal effect; nearly all actives have a fitted effect of over 55% in size
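Growth kinetics read by CellTiter-Glo luminescence after ≥48 hr at 37 °C. Cells: DT40 Tdp1-/- stably carrying human TDP1, 400 per well, compound exposure in the absence of CPT (DMSO vehicle).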
HT1080 IDH1KD tx – kills HT-1080 cells with IDH1 knockdown | Potency, µM (doses to about 46.1 µM), for inactives: at the highest dose activity, negative = toxicity, most hits filed as cytotoxic | HT-1080 IDH1 knockdown viability, ATP luminescence, 48 h | AID 686971 | hit rate 2% among 360,000;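 further: potency means the concentration at half of the fitted maximal effect; 0% = DMSO wells and -100% = cell-free medium wells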
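% activity derives from luminescence (CellTiter-Glo), normalised to DMSO and no-cell wells. HT-1080-IDH1KD cells, 750/well, had 48 h compound exposure at 37 °C.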
HT1080-NT tox – kills 2HG-producing HT-1080-NT fibrosarcoma cells; HT-1080-NT fibrosarcoma viability, CellTiter-Glo ATP luminescence, 48 h; Potency, µM (titrated, usually from 46.1 µM), for inactives: at the top dose activity, negative = less viability, usual class: cytotoxic; hit rate 1.6% among 360,000; AID 686970;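 further: NT is the 2HG producing partner of a matched IDH1 knockdown line; potency means the concentration at half of the fitted maximal effect; 0% = DMSO-treated cells and -100% = media-only wells without cells; nearly all actives have a fitted effect of over 55% in size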
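A 48-hour cytotoxicity screen used HT-1080-NT cells plated 2 hours before compound delivery. ATP-based CellTiter-Glo luminescence measured viability, normalized to DMSO and no-cell controls.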
TDP1 cell CPT – DT40-hTDP1 cell growth loss with CPT | Potency, µM (series often up to 46.2 µM), inactives show at the highest dose activity change, negative = growth inhibition, most hits filed as inhibitors | chicken DT40 Tdp1-/-;hTDP1 cells + 20 nM CPT, ATP luminescence, 48 h | hit rate 12% among 420,000; further: potency means the concentration at half of the fitted maximal effect; nearly all actives have a fitted effect of over 55% in size
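Chicken DT40 Tdp1-/- cells complemented with human TDP1, 400 cells/well, exposed to compounds plus 20 nM camptothecin for at least 48 h at 37 C; viability read as ATP content by CellTiter-Glo luminescence.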
IL1B secr inh – blocks inflammasome-driven IL-1 beta release; THP-1 LPS/ATP IL-1B secretion, AlphaLISA, 16 h; stronger effect = lower value; activity change, % at 57.5 µM; hit rate 4.7% among 360,000; AID 743279; in the data active means activity change below about -50%; inconclusive means mostly about -30% to -49%
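THP-1 cells pretreated 1 hr with compounds (up to 57.5 uM final), then stimulated with LPS (250 ng/mL final) plus ATP (1.25 mM final); secreted IL-1B measured by AlphaLISA after 16 hr, decreased signal indicating inhibition.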
The depositor's hits bear a star; i = inactive; u = inconclusive; x = not tested or not shown; [ ] = remark or other dose. Only some compounds are listed: those with a hit (about 19% of all), similar ones and a draw of the others. Unless noted, the call rests on the fitted dose curve; in most records, active means well fitted curve in the direction sought with a large enough effect; inconclusive means small, poorly fitted or top-dose-only effect, or another doubt; inactive means no such curve, though single readings can be large; an effect the other way counts as inactive or inconclusive. Unless noted, on the % scale 0 is the no-effect control and ±100 the full control effect.

SMILES | TDP1 cell noCPT | HT1080 IDH1KD tx | HT1080-NT tox | TDP1 cell CPT | IL1B secr inh
CCn1c(-c2ccccc2SC)n[nH]c1=S | 16µM* | 7% | 1% | 15% | -8
COc1ccc(C(=O)C[n+]2cccc(Br)c2)cc1 | -15% | -1% | -1% | -16% | -2
CCOc1cc(NC(=S)NC)c(OCC)cc1NC(=O)c1ccc(OC)cc1 | u | 22% | 11% | -14% | 3
N#Cc1ccc(NC(=O)COC(=O)c2cccnc2Cl)cc1 | -15% | 12% | 0% | 0% | -12
O=S(=O)(Nc1nc2ccccc2nc1Nc1ccccc1Br)c1ccccc1 | -23% | x | x | -8% | x
Cc1cc2oc(=O)cc(Cn3ccnc3)c2cc1C | -4% | -6% | 1% | 8% | 6
CCOC(=O)c1c(-c2ccccc2)oc2ccc(NS(=O)(=O)c3ccc(C)cc3)cc12 | 2.9µM* | x | x | 2.9µM* | x
CCOC(=O)C1CCCN(C(=O)CN2C(=O)c3ccccc3S2(=O)=O)C1 (stereo unspecified) | 3% | 2% | 9% | 2% | 20
CCC(C)(C)C1CCc2[nH]nc(C(=O)NCc3ccccn3)c2C1 (stereo unspecified) | 23µM* | 3% | 4% | 15µM* | 15
COc1cccc(CNc2nc(NCC3CC3)nc3ccsc23)c1OC | 15µM* | 12µM* | 23µM* | 9.2µM* | -101*
COc1ccc2[nH]c(=O)c(-c3noc(-c4ccccc4)n3)cc2c1 | 18µM* | -25% | -11% | 21µM* | -16
NC(=O)C1CN(C(=O)c2nn(Cc3ccccc3)c(=O)c3ccccc23)c2ccccc2O1 (stereo unspecified) | u | u | -9% | u | -6
CC1(c2nnnn2-c2ccc3c(c2)OCCO3)CCC(=O)N1C1CCN(Cc2ccccc2)CC1 (stereo unspecified) | -30% | 6% | 12% | 0% | 14
COC(=O)c1ccc(Cl)cc1NC(=O)N1CC=C(c2c[nH]c3ccccc23)CC1 | u | x | x | 15µM* | x
CCN(CC(=O)NCc1cccs1)C(=O)/C=C/c1cccc(Cl)c1Cl | -16% | 9% | 9% | 0% | -2
COc1ccc(C(CCNCc2ccc(OC)c(OC)c2)c2ccc(F)cc2)cc1 (stereo unspecified) | -7% | 2% | 7% | 4% | 0
Cc1ccc(S(=O)(=O)c2nnn3c2nc(N2CCN(c4ccccc4F)CC2)c2ccccc23)cc1C | 1% | x | x | -4% | x
COc1cc(/C=N/N(C)c2ccccc2)ccc1O | -6% | u | -27% | -29% | u
C[C@@]12CCC=C[C@H]1[C@H](c1ccc3ccccc3c1Br)N(Cc1ccccc1)C2=O | 18µM* | u | u | u | -55*
N#CCCN(C(=O)COC(=O)CNS(=O)(=O)c1ccc2ccccc2c1)c1ccccc1 | 6% | 3% | -1% | -2% | 12
COc1ccc(C)cc1NC(=O)CN(C)S(=O)(=O)c1ccc2c(c1)CC(C)N2C(C)=O (stereo unspecified) | u | 9% | 10% | 23µM* | 18
Oc1ccc(/C=N/Nc2nccnc2Cl)c(O)c1 | 3.3µM* | u | -18% | 3.3µM* | 23
COc1ccc(OC)c(CNC(=O)c2nn(C)c3c2CSc2ccccc2-3)c1 | u | x | x | 21µM* | x
CC(C)[C@H](CO)Nc1nc(NCc2ccc(S(N)(=O)=O)cc2)c2ncn(C(C)C)c2n1 | u | u | u | u | -103*
COc1ccc(-c2cc(-c3ccccc3)c(C#N)c(SCC(O)CS(=O)(=O)Cc3ccc(Cl)cc3)n2)cc1 (stereo unspecified) | u | x | x | -24% | x
SMILES | TDP1 cell noCPT | HT1080 IDH1KD tx | HT1080-NT tox | TDP1 cell CPT | IL1B secr inh
COc1cc(CCC(=O)Nc2ccc(Br)c(C(F)(F)F)c2)cc(OC)c1OC | 21µM* | u | -8% | 18µM* | -18
CCOc1ccc(/C=C/c2nc(C#N)c(NCCCOC)o2)cc1 | 1.5µM* | u | u | 2.3µM* | -2
Cc1ccc(NC(=O)NCCOCCn2c(=O)oc3ccccc32)cc1F | 5.8µM* | x | x | 5.8µM* | x
Cc1cccc(N2C(=O)CSC23CCCCC3)c1 | u | 2% | 2% | u | 11
Cn1cc(/C=C(\C#N)C(=O)Nc2ccccc2O)c2ccccc21 | 18µM* | -27% | -19% | u | -62*
CC1CCCN(C(=O)c2ccc(S(=O)(=O)N3CCC(c4nc5ccccc5s4)CC3)cc2)C1 (stereo unspecified) | 6.5µM* | -6%[9.24 µM] | u | 12µM* | -70*
Cc1c(Cl)cccc1NC(=O)CSc1ccc(-c2ccccn2)nn1 | 23µM* | x | x | u | x
O=Cc1cn(CC(=O)Nc2ccc3c(c2)OCO3)c2ccccc12 | 16µM* | 0% | -2% | u | 11
COc1ccccc1CNC(=O)c1ccc(CSc2nc3ccncc3n2Cc2cccc(F)c2)cc1 | 18µM* | x | x | u | x
Cc1cccc(NC(=O)COc2ccccc2C(=O)Nc2ccccc2)c1 | u | -19% | -15% | u | x
COCC(=O)N(C)C[C@H]1N[C@@](C)(C(=O)OC)[C@H]2C(=O)N(C)C(=O)[C@@H]12 | 9% | 17% | 23% | 4% | 13
COc1cc(C2OC(=O)C3C(c4ccc(OC(C)=O)c(OC)c4)OC(=O)C23)ccc1OC(C)=O (stereo unspecified) | -2% | -4% | 15% | 13% | 11
CCC(NC(=O)c1cc(COc2ccc(OC)cc2Cl)on1)c1ccncc1 (stereo unspecified) | 12µM* | -11% | 0% | u | -9
Cc1cccc(NC(=O)c2ccc3snnc3c2)c1 | -6% | x | x | -11% | x
CN(C)c1ccc(N/C=C/C(=O)C(C)(C)C)cc1 | u | u | -21% | 18µM* | -98*
CC(=O)c1ccc(N2CCN(C(=O)c3cccs3)CC2)c(F)c1 | u | 4% | 4% | u | -12
Cc1ccc(C)c(S(=O)(=O)N2CCCOC2CNC(=O)C(=O)NCCc2ccccc2)c1 (stereo unspecified) | 16µM* | -17% | -5% | u | i
Cc1ccc(C2=NN(C(=O)CSc3nccn3C)C(c3ccco3)C2)cc1 (stereo unspecified) | 21µM* | 15µM* | 18µM* | 21µM* | u
Cc1ccc2c(c1)c1c(c(=O)n(-c3cccc(Cl)c3)c(=O)n1CC(=O)c1ccc(Cl)cc1)n2C | -1% | x | x | 1% | x
O=C(Nc1cc(S(=O)(=O)N2CCOCC2)ccc1N1CCCC1)c1ccc2c(c1)S(=O)(=O)c1ccccc1C2=O | u | -23% | 0% | 13µM* | u
CCOc1ccccc1NC(=O)C(=O)CC(=O)c1ccc(OC)cc1 | 21µM* | -14% | -16% | u | 28
Cc1cc(C)cc(NC(=S)NCCSc2ccc(Cl)cc2)c1 | 21µM* | u | u | u | -202*
